Screening results deposited in PubChem by several laboratories.
In the library only some 22% were active in any assay of this set; here they are far more common.
CYP2C9 inhib: blockers of cytochrome P450 2C9 activity – biochemical, luminescence, ADME assay, primary screen; 20% of 96,000 active; P11712; inhibition, % at 5 µM; CYP2C9 Supersomes, luciferin-H conversion;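 active means blocking of liver enzyme CYP2C9 beyond about 50% at 5 µM, limit read from the data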
CYP2C19 inhib: blockers of cytochrome P450 2C19 activity – biochemical, luminescence, ADME assay, primary screen | P33261 | CYP2C19 Supersomes, luciferin-H EGE luminescence, 30 min | inhibition, % at 5 µM | 21% of 96,000 active | AID 778, 2007;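 active means CYP2C19 inhibition above a set limit at 5 µM in the primary screen, cut at about 50% in these data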;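 further: plate controls were negative control wells for no effect and 2.5 mM tranylcypromine positive control for full effect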
Target sequence (P33261 whole entry, looked up): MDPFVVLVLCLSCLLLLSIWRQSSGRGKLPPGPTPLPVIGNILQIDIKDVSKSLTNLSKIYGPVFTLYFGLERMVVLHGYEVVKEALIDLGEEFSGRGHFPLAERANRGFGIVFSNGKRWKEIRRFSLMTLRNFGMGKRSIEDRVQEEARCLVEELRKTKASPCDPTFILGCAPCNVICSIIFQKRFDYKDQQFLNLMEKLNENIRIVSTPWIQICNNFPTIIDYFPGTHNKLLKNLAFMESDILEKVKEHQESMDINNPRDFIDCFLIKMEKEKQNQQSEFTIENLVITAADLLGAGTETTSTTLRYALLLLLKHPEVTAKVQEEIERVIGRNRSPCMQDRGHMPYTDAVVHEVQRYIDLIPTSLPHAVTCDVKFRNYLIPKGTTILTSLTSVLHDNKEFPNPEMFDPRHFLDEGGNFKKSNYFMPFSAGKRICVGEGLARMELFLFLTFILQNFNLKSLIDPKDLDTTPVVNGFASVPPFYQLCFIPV
F-actin modifier: modifiers of F-actin cytoskeleton organization, primary screen, imaging, HUVEC, phalloidin staining, high-content imaging; 0.18% of 91,000 active; AID 836, 2007; HUVEC TNFa F-actin phalloidin imaging; inhibition, % at 2 µM;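 active means inhibition above the batch mean plus 3 SD and confirmed as a hit by visual image inspection, cut at about 30% in these data, passing the limit was not always enough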
CYP2C9 act: human CYP2C9 activators, primary screen, biochemical, luminescence. Cytochrome P450 2C9 (Homo sapiens), P11712. recombinant CYP2C9, luciferin-H conversion; hits give high values; factor 1 = untreated enzyme, 0 = blocked. activation factor at 5 µM. 1.4% of 96,000 active. AID 1024, 2008;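 active means activation factor of 2 or more for CYP2C9 at a 5 µM dose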;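 further: 0 = sulfaphenazole-blocked wells and 1 = vehicle-only wells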
CYP2C19 activ: human CYP2C19 activators, primary screen, biochemical, luminescence | recombinant CYP2C19, luciferin-H EGE luminescence; hits give high values; 0 = fully inhibited enzyme, 1 = untreated enzyme | 96,000 tested, under 10 active | activation factor at 5 µM;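 active means activation factor of at least 2 at 5 µM in the primary screen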;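 further: 0 = wells with 2.5 mM tranylcypromine and 1 = vehicle-only wells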
E-sel TNF inh: E-selectin induction blockers in HUVEC – imaging, immunofluorescence, high content, primary screen. HUVEC TNFa-induced E-selectin immunofluorescence. inhibition, % at 2 µM. 0.71% of 120,000 active. AID 1246, 2008;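 active means inhibition above the batch mean plus 3 SD, and confirmed as a hit on visual image review, cut at about 43% in these data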;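 further: 0% = TNF-stimulated DMSO wells and 100% = unstimulated control wells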
* = called active by the depositor.

How did COc1ccc(CCN2C(=NC(=O)CCC(=O)O)SC3CS(=O)(=O)CC32)cc1OC (stereo not drawn) do in these assays?
CYP2C9 inhib: 14; CYP2C19 inhib: 10; F-actin modifier: -37; CYP2C9 act: 0.9; CYP2C19 activ: 0.9; E-sel TNF inh: 1

What do the screens show for `Cc1ccc(Cl)cc1NC(=O)CSC(N)=O`?
CYP2C9 inhib: 27; CYP2C19 inhib: 72*; F-actin modifier: 8; CYP2C9 act: 0.7; CYP2C19 activ: 0.3; E-sel TNF inh: 29

Results for Cc1sc2ncnc(OCC(=O)NCC3CCCO3)c2c1C (stereo not drawn) ?
CYP2C9 inhib: 0; CYP2C19 inhib: 7; F-actin modifier: 27; CYP2C9 act: 1; CYP2C19 activ: 0.9

What do the screens show for `COc1cc(Nc2nnc(C)s2)c(Cl)cc1Cl`?
CYP2C9 inhib: 9; CYP2C19 inhib: 21; F-actin modifier: -3; CYP2C9 act: 0.9; CYP2C19 activ: 0.8; E-sel TNF inh: 3

How did CCN(CC)C(=O)c1oc2ccc(S(=O)(=O)N3CCCCCC3)cc2c1C do in these assays?
CYP2C9 inhib: 28; CYP2C19 inhib: 51*; F-actin modifier: 3; CYP2C9 act: 0.7; CYP2C19 activ: 0.5; E-sel TNF inh: 20

What do the screens show for `Cn1c(=O)n(CCc2ccccc2)c(=O)c2c1nc1n2CCCN1Cc1ccccc1`?
CYP2C9 inhib: 15; CYP2C19 inhib: 11; F-actin modifier: -1; CYP2C9 act: 0.8; CYP2C19 activ: 0.9; E-sel TNF inh: 9

How did C/C(=N\O)c1ccc2c3ccccc3n(C)c2c1 do in these assays?
CYP2C9 inhib: 55*; CYP2C19 inhib: 34; F-actin modifier: -22; CYP2C9 act: 0.5; CYP2C19 activ: 0.7

Results for CC(=O)N1c2ccccc2NC(=O)C1(C)C ?
CYP2C9 inhib: -7; CYP2C19 inhib: 1; F-actin modifier: 10; CYP2C9 act: 1.1; CYP2C19 activ: 1; E-sel TNF inh: -24

Results for CC(C)CC(C(=O)Nc1oc(-c2ccccc2)c(-c2ccccc2)c1C#N)N1C(=O)c2ccccc2C1=O (stereo not drawn) ?
F-actin modifier: 2; E-sel TNF inh: 12

What do the screens show for `COc1ccc(S(=O)(=O)N(CC(=O)NCc2cccnc2)c2ccc(F)cc2)cc1OC`?
E-sel TNF inh: -16

What do the screens show for `O=c1cc(CSc2ccc(Cl)cc2)nc(N2CCCCC2)[nH]1`?
CYP2C9 inhib: 34; CYP2C19 inhib: 5; F-actin modifier: -10; CYP2C9 act: 0.7; CYP2C19 activ: 1

Results for N#Cc1cn(-c2ccccc2)nc1C(=O)c1ccccc1 ?
CYP2C9 inhib: 0; CYP2C19 inhib: 50*; F-actin modifier: -21; CYP2C9 act: 1; CYP2C19 activ: 0.5; E-sel TNF inh: 10

How did CC(=O)c1sc2nc(-c3ccc(C)cc3)c3c(c2c1N)CCCC3 do in these assays?
E-sel TNF inh: 10

Results for CC(=O)c1ccc(NC(=O)C2CCCN2S(=O)(=O)c2ccc(F)cc2)cc1 (stereo not drawn) ?
CYP2C9 inhib: 74*; CYP2C19 inhib: 66*; F-actin modifier: 9; CYP2C9 act: 0.3; CYP2C19 activ: 0.3; E-sel TNF inh: -3

How did O=C(c1cccs1)c1ccc(-c2cccs2)s1 do in these assays?
CYP2C9 inhib: 74*; CYP2C19 inhib: 49; F-actin modifier: 31; CYP2C9 act: 0.3; CYP2C19 activ: 0.5

How did Cc1ccn(S(=O)(=O)c2ccc(C(C)(C)C)cc2)n1 do in these assays?
CYP2C9 inhib: -20; CYP2C19 inhib: 22; CYP2C9 act: 1.2; CYP2C19 activ: 0.8; E-sel TNF inh: 6

What do the screens show for `COc1ccc(-n2c(=S)[nH]c3cc(C(=O)NCCCN4CCCC4=O)ccc3c2=O)cc1OC`?
CYP2C9 inhib: 25; CYP2C19 inhib: 10; F-actin modifier: -19; CYP2C9 act: 0.8; CYP2C19 activ: 0.9; E-sel TNF inh: 6

Results for Cc1noc(C)c1CSc1ccccc1C(=O)Nc1nccs1 ?
CYP2C9 inhib: 32; CYP2C19 inhib: 76*; F-actin modifier: 1; CYP2C9 act: 0.7; CYP2C19 activ: 0.2; E-sel TNF inh: -15
